Results on 28 molecules are retold here after PubChem BioAssay (EPA / NIEHS).

One may read the AC50 as the midpoint of the concentration-response curve, whichever way the signal moves.

Molecules are shown by their SMILES. Activity calls are given as the source filed them. The calls were made as follows: active = hit-call score of the fitted dose curve at least 0.9, where 1 is the maximum; inactive = score below 0.9.

Assay [1] can be described thus: ATG_CRE_CIS: Attagene CIS-FACTORIAL HepG2 Assay for human cAMP Responsive Element (CRE) binding protein 3 (AID 2282926). The following applies: HepG2 CRE cis-reporter, Attagene multiplexed mRNA; actives raise or lower the signal. A digest of the protocol: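 HepG2 cells transiently transfected with a multiplexed reporter library (CRE-driven unit among them) were dosed for 24 h. Reporter mRNA was quantified by RT-PCR, fluorescent labelling, HpaI digestion and capillary electrophoresis, with bidirectional fitting against DMSO baseline.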

Assay [2] deals with CCAAT/enhancer-binding protein beta (Homo sapiens) (UniProt P17676). The assay is described as follows: ATG_C_EBP_CIS: Attagene CIS-FACTORIAL HepG2 Assay for human CCAAT/Enhancer Binding Protein (C/EBP) beta (AID 2282927). The following applies: HepG2 Attagene cis-factorial transcription factor reporter; actives raise or lower the signal. A digest of the protocol:
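Endogenous transcription factor activity in human liver HepG2 cells is inferred from induction of a CEBPB-linked reporter mRNA. Exposure lasts 24 h; activity is fitted in both directions relative to DMSO.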

Assay [3] can be described thus: ATG_CMV_CIS: Attagene CIS-FACTORIAL HepG2 Assay for human CMV (Internal Marker) (AID 2282928).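 Also: endpoint acts as a background internal control marker rather than a target.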 The conditions noted are these: HepG2 CMV promoter reporter, transcription factor profiling; actives raise or lower the signal. In outline:
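Cell system: HepG2, transiently transfected multiple reporter units under cis promoters. Exposure: 24 h. Detection: RT-PCR, FAM labeling, HpaI digestion, capillary electrophoresis. Analysis: bidirectional, DMSO baseline.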

Assay [4] in a line: ATG_DR4_LXR_CIS: Attagene CIS-FACTORIAL HepG2 Assay for human Liver X Receptor (LXR), DR4 submotif (AID 2282929). The following applies: HepG2 Attagene DR4 cis-reporter, mRNA transcription; actives raise or lower the signal. A digest of the protocol:
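Endogenous factor activity at a DR4 cis-element is read as reporter mRNA in transiently transfected HepG2 cells. Exposure lasts 24 h; transcripts are amplified, fluorescently labelled and sized by capillary electrophoresis, with DMSO as baseline.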

In assay [5] the target is Aryl hydrocarbon receptor (Homo sapiens) (UniProt P35869). In words: ATG_Ahr_CIS: Attagene CIS-FACTORIAL HepG2 Assay for human Aryl Hydrocarbon Receptor (Ahr) (AID 2282930). The following applies: HepG2 AhR cis-factorial reporter transcription; actives raise or lower the signal. In outline: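 Transient MRTU transfection of HepG2 → 24 h compound exposure → total RNA, oligo(dT) RT → PCR, 6-FAM extension, HpaI cut → CE fluorescence. DMSO = baseline; bidirectional curve fit.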
Chain of Aryl hydrocarbon receptor (Homo sapiens) (P35869 whole entry, looked up): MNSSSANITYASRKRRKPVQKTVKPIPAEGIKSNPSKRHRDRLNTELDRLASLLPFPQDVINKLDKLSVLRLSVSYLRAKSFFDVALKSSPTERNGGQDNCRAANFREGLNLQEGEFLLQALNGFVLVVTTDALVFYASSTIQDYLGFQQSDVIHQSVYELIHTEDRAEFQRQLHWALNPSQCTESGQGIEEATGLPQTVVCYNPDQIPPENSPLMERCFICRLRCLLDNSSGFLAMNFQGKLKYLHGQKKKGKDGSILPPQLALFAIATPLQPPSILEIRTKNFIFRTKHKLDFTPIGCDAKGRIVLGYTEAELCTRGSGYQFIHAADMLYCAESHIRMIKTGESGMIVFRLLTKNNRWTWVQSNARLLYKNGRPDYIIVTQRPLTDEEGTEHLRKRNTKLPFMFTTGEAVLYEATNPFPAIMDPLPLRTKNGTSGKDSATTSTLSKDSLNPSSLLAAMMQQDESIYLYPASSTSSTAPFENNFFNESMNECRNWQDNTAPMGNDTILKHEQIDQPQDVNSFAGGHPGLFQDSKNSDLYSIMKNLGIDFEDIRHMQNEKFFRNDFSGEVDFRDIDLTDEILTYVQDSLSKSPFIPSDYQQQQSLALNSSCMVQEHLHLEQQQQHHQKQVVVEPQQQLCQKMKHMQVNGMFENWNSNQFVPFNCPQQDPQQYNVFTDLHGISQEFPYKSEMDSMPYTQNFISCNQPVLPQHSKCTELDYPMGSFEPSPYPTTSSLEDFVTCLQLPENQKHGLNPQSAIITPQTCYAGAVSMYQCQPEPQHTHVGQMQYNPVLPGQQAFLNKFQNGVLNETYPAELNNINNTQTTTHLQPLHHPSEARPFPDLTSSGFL

Assay [6] can be described thus: ATG_AP_1_CIS: Attagene CIS-FACTORIAL HepG2 Assay for human Activator Protein 1 (AP-1) (AID 2282931). The following applies: HepG2 Attagene cis-factorial AP-1 reporter mRNA; actives raise or lower the signal. In outline:
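Fluorescence of labelled PCR fragments separated by capillary electrophoresis gives reporter mRNA levels. HepG2 with transfected cis-regulated reporter units, 24 h exposure; DMSO serves as baseline for bidirectional curve fits.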

A short description of assay [7]: ATG_AP_2_CIS: Attagene CIS-FACTORIAL HepG2 Assay for human Activator Protein 2 (AP-2) (AID 2282932). The conditions noted are these: HepG2 AP-2 cis-reporter, Attagene transcription factor profiling; actives raise or lower the signal. A digest of the protocol:
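HepG2, transient MRTU transfection, cis-regulated reporters; 24 h compound exposure; RNA isolated, RT-PCR, 6-FAM labelling, HpaI digest, CE fluorescence. DMSO = negative control/baseline, bidirectional fit.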

A short description of assay [8]: ATG_BRE_CIS: Attagene CIS-FACTORIAL HepG2 Assay for human Bone Morphogenetic Protein (BMP) Response Element (BRE) (AID 2282933). The following applies: HepG2 BMP response element reporter, Attagene transcription factor profiling; actives raise or lower the signal. A digest of the protocol: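 Read-out: reporter mRNA induction quantified by RT-PCR and capillary electrophoresis after 24 h chemical exposure of transfected HepG2 cells. Endogenous factor activity on the BMP response element; gain or loss fitted against DMSO baseline.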

In assay [9] the target is Retinoic acid receptor alpha (Homo sapiens) (UniProt P10276). In words: ATG_DR5_RAR_CIS: Attagene CIS-FACTORIAL HepG2 Assay for human Retinoic Acid Receptor Alpha (RARE), DR5 submotif (AID 2282934).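 As to AC50: reporter responds to endogenous RAR alpha beta and gamma in HepG2 not RARA alone.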 The following applies: HepG2 Attagene cis-factorial RARE DR5 reporter, mRNA; actives raise or lower the signal. In outline: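 Transient MRTU transfection of HepG2; 24 h compound treatment; TriZol RNA, oligo(dT) RT, PCR, FAM labelling, capillary electrophoresis. Bidirectional fit vs DMSO. Endogenous TF activity at DR5 RARE.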
Chain of Retinoic acid receptor alpha (Homo sapiens) (P10276 whole entry, looked up): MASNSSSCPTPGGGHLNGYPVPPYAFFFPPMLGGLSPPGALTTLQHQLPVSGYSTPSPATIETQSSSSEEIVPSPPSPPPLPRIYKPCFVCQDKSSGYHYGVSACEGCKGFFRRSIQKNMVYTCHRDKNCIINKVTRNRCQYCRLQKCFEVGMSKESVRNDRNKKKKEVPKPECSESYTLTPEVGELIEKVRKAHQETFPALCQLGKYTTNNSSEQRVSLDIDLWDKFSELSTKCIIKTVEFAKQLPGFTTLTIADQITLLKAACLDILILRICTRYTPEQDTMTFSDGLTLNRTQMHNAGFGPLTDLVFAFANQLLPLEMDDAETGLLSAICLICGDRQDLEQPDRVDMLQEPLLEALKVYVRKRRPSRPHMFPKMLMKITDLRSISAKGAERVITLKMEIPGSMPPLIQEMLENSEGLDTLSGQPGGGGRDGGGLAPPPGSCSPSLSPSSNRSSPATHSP

Chain of CCAAT/enhancer-binding protein beta (Homo sapiens) (P17676 whole entry, looked up): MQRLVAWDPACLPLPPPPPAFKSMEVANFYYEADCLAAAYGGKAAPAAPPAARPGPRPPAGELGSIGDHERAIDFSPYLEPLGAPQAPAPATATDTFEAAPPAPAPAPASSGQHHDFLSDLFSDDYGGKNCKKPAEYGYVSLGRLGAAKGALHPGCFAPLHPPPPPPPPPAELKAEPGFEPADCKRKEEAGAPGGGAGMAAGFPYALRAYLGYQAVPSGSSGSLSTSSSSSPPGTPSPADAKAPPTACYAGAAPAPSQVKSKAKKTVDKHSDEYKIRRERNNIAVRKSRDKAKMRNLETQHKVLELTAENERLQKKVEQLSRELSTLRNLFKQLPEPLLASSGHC

Regarding `CC(=O)CCC(=O)O`, the molecule was called inactive in assay [1], in assay [2], in assay [3], in assay [4], in assay [5] and in assay [6]. For the same molecule, the molecule was classed as inactive in [7] and in [8].

For `CC(=O)c1ccc(O)cc1`, the result in assay [1], in [2], in [3], in assay [4], in assay [5] and in assay [6] was inactive. Moreover, the molecule was classed as inactive in [7] and in [8].

`[Na+]`: the result in [1], in [2], in assay [3], in [4], in [5] and in [6] was inactive. The outcome in assay [7] and in assay [8] was inactive.

Take `CCCCOCCOCCOCCO`: the result in [1], in assay [2], in [3], in [4], in [5] and in [6] was inactive. Also, the molecule was classed as inactive in assay [7], in assay [8] and in assay [9].

For the molecule `CCCCCC(=O)O[C@]1(C(C)=O)CC[C@H]2[C@@H]3CCC4=CC(=O)CC[C@]4(C)[C@H]3CC[C@@]21C`, the AC50 was 6.58 µM (active) in [1], 8.6 µM (active) in assay [2], 36.5 µM (active) in [6] and 7.66 µM (active) in assay [8]. In addition, the call in [3], in [4], in assay [5] and in [7] was inactive.

With `CCOC(=O)COC(=O)c1ccccc1C(=O)OCC`, the call in [1], in assay [2], in assay [3], in assay [4], in [5] and in assay [6] was inactive. In addition, the call in assay [7] and in assay [8] was inactive.

Consider `CCCC1CCC(=O)CC1`, for which the molecule was called inactive in assay [1], in assay [2], in [3], in [4], in assay [6] and in assay [7]. For the same molecule, in assay [8], the result was inactive. In addition, the AC50 in [5] is 44.4 µM (active).

In the case of `NC(=O)c1c(Cl)cccc1Cl`, the outcome in assay [1], in [2], in assay [3], in assay [4], in [6] and in assay [7] was inactive. Further, in assay [8], the outcome was inactive. The AC50 in [5] is 55.4 µM (active).

For `CC(=N[Si](C)(C)C)O[Si](C)(C)C`, the molecule was classed as inactive in [1], in assay [2], in assay [3], in assay [4], in assay [5] and in assay [6]. In addition, the result in [7] and in [8] was inactive.

On to `CC(O)COCC(C)O` (configuration not stated), for which the outcome in assay [1], in assay [2], in assay [3], in [4], in [5] and in [6] was inactive. Further, the outcome in [7] and in assay [8] was inactive.

With `C=C(C)C(=O)OCCOCCOC(=O)C(=C)C`, the result in assay [1], in [2], in assay [3], in assay [4], in assay [5] and in assay [6] was inactive. The molecule was called inactive in assay [7] and in assay [8].

In the case of `CC(CCO)CC(C)(C)C` (configuration not stated), the result in assay [1], in assay [2], in [3], in assay [4], in [5] and in [6] was inactive. Further, the molecule was called inactive in assay [7], in [8] and in assay [9].

Regarding `CC(C)CCCC(C)(C)O`, the result in assay [1], in assay [2], in assay [3], in assay [4], in assay [5] and in assay [6] was inactive. Further, the result in assay [7] and in assay [8] was inactive.

For `CCCCC(CC)COCCO` (configuration not stated), the result in assay [1], in [2], in [3], in [4], in assay [6] and in assay [7] was inactive. In addition, the outcome in assay [8] was inactive. In assay [5], the AC50 was 19.8 µM (active).

Take `S=c1[nH][nH]c(=S)s1`: the call in assay [1], in assay [2], in [3], in assay [4], in assay [5] and in [6] was inactive. The outcome in assay [7] and in [8] was inactive.

As for `CCCCCCCCCCCCS`, the call in assay [1], in [3], in assay [5], in assay [7] and in assay [8] was inactive. Further, the AC50 in [2] is 24.2 µM (active); in [4], 33.4 µM (active); in assay [6], 48.8 µM (active); in assay [9], 9.11 µM (active).

`CC(C)Cc1ccccc1`: the call in [1], in assay [2], in assay [3], in [4], in assay [5] and in assay [6] was inactive. For the same molecule, the call in [7], in assay [8] and in assay [9] was inactive.

For `NCCN1CCNCC1`, the call in assay [1], in assay [2], in assay [3], in [4], in [5] and in assay [6] was inactive. Also, the molecule was classed as inactive in assay [7], in [8] and in assay [9].

In the case of `CC(C)COC(=O)c1ccccc1`, the molecule was classed as inactive in [1], in [2], in [3], in [4], in assay [5] and in assay [6]. Also, the molecule was called inactive in assay [7], in assay [8] and in assay [9].

On to `c1ccc(Sc2ccccc2)cc1`, for which the molecule was classed as inactive in assay [1], in assay [2], in assay [3], in assay [4], in [5] and in [6]. Moreover, the outcome in [7], in assay [8] and in assay [9] was inactive.

Turning to `COC(=O)c1ccc(C(=O)OC)cc1`, the call in [1], in [2], in assay [3], in assay [4], in assay [5] and in assay [6] was inactive. Also, the molecule was classed as inactive in [7], in assay [8] and in assay [9].

On to `C=C(C)C(=O)OCCC[Si](OC)(OC)OC`, for which the call in assay [1], in [2], in assay [3], in assay [4], in assay [5] and in [6] was inactive. The molecule was called inactive in assay [7], in assay [8] and in assay [9].

`CC(CO)(CO)[N+](=O)[O-]`: the molecule was called inactive in [1], in assay [2], in [3], in assay [4], in assay [5] and in assay [7]. Besides, in assay [8], the outcome was inactive.

Regarding `C=C(C)CCCC(C)CCO` (configuration not stated), the molecule was called inactive in assay [1], in assay [2], in [3], in assay [4], in assay [5] and in assay [6]. The molecule was called inactive in assay [7], in assay [8] and in assay [9].

Consider `NC(N)=NC(N)=NCCc1ccccc1`, for which the outcome in assay [1], in [2], in assay [3], in assay [4], in assay [5] and in assay [6] was inactive. Also, the call in assay [7] and in assay [9] was inactive. The half-maximal activity concentration (AC50) in assay [8] is 36.4 µM (active).

On to `CNC(=C[N+](=O)[O-])NCCSCc1ccc(CN(C)C)o1`, for which the molecule was called inactive in [1], in [2], in [3], in assay [4], in assay [5] and in assay [6]. Moreover, the call in assay [7], in [8] and in assay [9] was inactive.

Consider `CCCCCC1C(=O)CCC1CC(=O)OC` (configuration not stated), for which the molecule was called inactive in [1], in [2], in [3], in [4], in [5] and in assay [6]. For the same molecule, the molecule was called inactive in [7], in assay [8] and in assay [9].

`CCC(C)(C)C1CCC(=O)CC1`: the result in assay [1], in assay [2], in [3], in [4], in assay [5] and in [6] was inactive. Besides, the molecule was classed as inactive in [7], in assay [8] and in [9].
